Inconclusive results are not listed. The source made the active and inactive calls. Rule for the calls, unless noted: active = hit-call score of the fitted dose curve at least 0.9, where 1 is the maximum; inconclusive = response in the unintended direction; inactive = score below 0.9.
Tests used:
[1] = target: Steroid hormone receptor ERR1 (Homo sapiens) (UniProt P11474); experiment: ATG_ERRa_TRANS: Attagene TRANS-FACTORIAL HepG2 Assay for human Estrogen-Related Receptor alpha (ERRa) (AID 2282971); conditions: HepG2 Attagene TRANS reporter, ERRa transactivation
How it was run: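 Reporter transcript induction was quantified by RT-PCR and capillary electrophoresis of FAM-labelled, HpaI-cut products after 24 h treatment of HepG2 cells carrying transiently transfected GAL4-UAS reporter units and an exogenous ERRa-Gal4 fusion; activity scored as increase over DMSO.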

[2] = target: Estrogen-related receptor gamma (Homo sapiens) (UniProt P62508); experiment: ATG_ERRg_TRANS: Attagene TRANS-FACTORIAL HepG2 Assay for human Estrogen-Related Receptor gamma (ERRg) (AID 2282977); conditions: HepG2 Attagene TRANS reporter, ERRg transactivation;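 note: hits increase reporter signal over DMSO so potencies reflect activators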
How it was run: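 HepG2 cells transiently transfected with multiplexed GAL4-UAS reporter units and chimeric NR-Gal4 constructs were exposed to test chemicals for 24 h. Reporter mRNA was measured by RT-PCR, 6-FAM primer extension, HpaI digestion and capillary electrophoresis; gain-of-signal versus DMSO.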

[3] = target: Bile acid receptor (Homo sapiens) (UniProt Q96RI1); experiment: ATG_FXR_TRANS: Attagene TRANS-FACTORIAL HepG2 Assay for Farnesoid X Receptor (FXR) (AID 2282979); conditions: HepG2 Attagene TRANS FXR-GAL4 reporter transcription;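 note: hits raise reporter mRNA above DMSO so AC50 marks FXR activation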
How it was run: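 Transient transfection of HepG2 with multiplexed GAL4-UAS reporter units; exogenous FXR-GAL4 chimera. Dose 24 h → TriZol RNA → oligo(dT) RT → PCR, 6-FAM primer extension, HpaI cut → CE. Gain vs DMSO.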

[4] = CCTE_Harrill_HTTr_Apoptosis_MCF7: CCTE's 6-hour Apoptosis Assessment for the High-Throughput Transcriptomics (HTTr) Platform, in MCF-7 cells cultured in DMEM + 10% fetal bovine serum, Harrill Lab (AID 2284011; active = hit-call score of the fitted dose curve at least 0.9, where 1 is the maximum; inactive = score below 0.9)
How it was run: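 MCF-7 (DMEM + 10% FBS), 384-well; 8-pt dilution series, 6 h chemical exposure; caspase-3/7 activation via CellEvent Caspase 3/7 Green, HCI; bidirectional fit vs DMSO.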

[5] = CCTE_Harrill_HTTr_CellCount_MCF7: CCTE's Cell Proliferation Assessment for the High-Throughput Transcriptomics (HTTr) Platform, Harrill Lab (AID 2284012);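 note: cells exposed to compound for six hours; intended direction is loss of nuclei count meaning fewer cells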
How it was run: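 MCF-7 cells were exposed for 6 h to an eight-point dilution series; Hoechst-labeled nuclei were counted by high content imaging. Curves were fitted bidirectionally against DMSO as negative control and baseline, with signal loss indicating reduced cell count.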

[6] = target: Oxysterols receptor LXR-alpha (Homo sapiens) (UniProt Q13133); experiment: ATG_LXRa_TRANS: Attagene TRANS-FACTORIAL HepG2 Assay for human Liver X Receptor alpha (LXRa) (AID 2282980); conditions: HepG2 Attagene TRANS reporter, LXRa transactivation
How it was run: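 Transfect HepG2 with GAL4-UAS multiplex reporter constructs (TRANS format, chimeric receptor-GAL4); treat 24 h; extract RNA, reverse-transcribe, PCR-amplify, FAM-label, HpaI-digest; resolve fragments by capillary electrophoresis. Upward response vs DMSO.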

[7] = target: Retinoic acid receptor alpha (Homo sapiens) (UniProt P10276); experiment: ATG_RARa_TRANS: Attagene TRANS-FACTORIAL HepG2 Assay for human Retinoic Acid Receptor alpha (RARa) (AID 2283005)
How it was run: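 HepG2 transiently transfected with multiplex GAL4-UAS reporter units including a human RARa–GAL4 chimera; 24 h compound exposure. Reporter mRNA quantified by RT-PCR, 6-FAM labeling and capillary electrophoresis; gain of signal versus DMSO.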

[8] = target: Estrogen receptor beta (Homo sapiens) (UniProt Q92731); experiment: OT_ER_ERbERb_1440: Odyssey Thera (OT) 24-hour HEK293T Protein-Complementation Assay for Estrogen Receptor-beta/-beta Homodimer (AID 2283380);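 note: scored as signal increase over DMSO baseline for both agonists and antagonists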
How it was run: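 HEK293T cells stably expressing ER beta LBD (aa 310-547) homodimer fragment-complementation reporter, dosed 24 h. Cells formaldehyde-fixed, Draq5-stained; gain in nuclear (agonist) or nuclear plus cytoplasmic (antagonist) fluorescence versus DMSO read by laser scanning cytometry.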

[9] = ACEA_AR_agonist_AUC_viability: ACEA Biosciences xCELLigence Real-Time Cell Analysis on Androgen Receptor Agonism for Viability (AID 2283775)
How it was run: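 Read-out is area under the impedance curve at 80 h post-dose in 22Rv1 cells, with DMSO as baseline and signal loss taken as reduced viability. Compounds ran in duplicate from 100 uM final.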

[10] = target: Estrogen receptor (Homo sapiens) (UniProt P03372); experiment: ATG_ERa_TRANS: Attagene TRANS-FACTORIAL HepG2 Assay for human Estrogen Receptor alpha (ERa) (AID 2282970); conditions: HepG2 Attagene TRANS ERa GAL4 reporter, mRNA
How it was run: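 Human liver HepG2, transient transfection of multiple GAL4-UAS reporter units; TRANS format (exogenous NR-Gal4 chimera). 24 h dosing. Readout: reporter mRNA, RT-PCR, 6-FAM primer extension, HpaI digest, capillary electrophoresis. Positive direction vs DMSO.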

[11] = BSK_3C_TissueFactor: BioMAP Diversity Plus: 3C Assay for Tissue Factor Biomarker Activity (AID 2282997; active = hit-call score of the fitted dose curve at least 0.9, where 1 is the maximum; inactive = score below 0.9); conditions: BioMAP 3C HUVEC, tissue factor biomarker readout; actives raise or lower the signal
How it was run: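 ELISA read-out of Tissue Factor levels on human umbilical vein endothelium collected 24 h after chemical dosing. Gain or loss of signal was fitted relative to DMSO.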

[12] = BSK_3C_uPAR: BioMAP Diversity Plus: 3C Assay for Urokinase-type plasminogen activator receptor (uPAR) Biomarker Activity (AID 2282998; active = hit-call score of the fitted dose curve at least 0.9, where 1 is the maximum; inactive = score below 0.9); conditions: BioMAP 3C HUVEC, uPAR biomarker ELISA; actives raise or lower the signal
How it was run: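 ELISA readout of uPAR on human vascular endothelium (umbilical vein primary cells), taken 24 h after chemical dosing. Increases and decreases are both fitted relative to DMSO vehicle.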

[13] = BSK_3C_VCAM1: BioMAP Diversity Plus: 3C Assay for Vascular cell adhesion molecule 1 (VCAM1) Biomarker Activity (AID 2282999; active = hit-call score of the fitted dose curve at least 0.9, where 1 is the maximum; inactive = score below 0.9); conditions: BioMAP 3C HUVEC, VCAM1 ELISA, cytokine-stimulated; actives raise or lower the signal
How it was run: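 Human umbilical vein endothelial cells (3C system), biomarker read by ELISA 24 h after dosing; bidirectional fit against DMSO baseline. Cytotoxicity tracked by SRB total-protein staining in parallel cultures at biomarker time.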

[14] = BSK_4H_Eotaxin3: BioMAP Diversity Plus: 4H Assay for Eotaxin 3 Biomarker Activity (AID 2283000; active = hit-call score of the fitted dose curve at least 0.9, where 1 is the maximum; inactive = score below 0.9); conditions: primary human endothelial cells (HUVEC); actives raise or lower the signal
How it was run: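 Chemicals were added to human umbilical vein endothelium cultures, and Eotaxin-3 was quantified by ELISA at 24 h. Values were derived by bidirectional fitting with DMSO serving as negative control and activity baseline.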

[15] = BSK_3C_Proliferation: Cell Proliferation Assessment in the BioMAP Diversity Plus: 3C Assay (AID 2283006; active = hit-call score of the fitted dose curve at least 0.9, where 1 is the maximum; inactive = score below 0.9;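 note: potency may reflect either rise or fall in cell number versus DMSO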); conditions: primary human endothelial cells (HUVEC)
How it was run: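 Human umbilical vein endothelial cells were grown sub-confluent and exposed to chemical for 48 h, then fixed with 10% TCA and stained with 0.1% sulforhodamine B; absorbance at 560 nm gave relative cell number, fitted bidirectionally against DMSO baseline.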

[16] = read-out: E-selectin (Homo sapiens) (UniProt P16581); experiment: BSK_3C_Eselectin: BioMAP Diversity Plus: 3C Assay for Eselectin Biomarker Activity (AID 2283015; active = hit-call score of the fitted dose curve at least 0.9, where 1 is the maximum; inactive = score below 0.9); conditions: primary human endothelial cells (HUVEC); actives raise or lower the signal
How it was run: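 ELISA read-out of E-selectin on endothelial monolayers after 24 h chemical treatment. Human umbilical vein primary cells served as the system, with DMSO defining baseline activity for bidirectional fitting.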

[17] = read-out: Interleukin-1 alpha (IL1a), IL1A (gene 3552); experiment: BSK_BE3C_IL1a: BioMAP Diversity Plus: BE3C Assay for Interleukin-1 alpha (IL1a) Biomarker Activity (AID 2283016; active = hit-call score of the fitted dose curve at least 0.9, where 1 is the maximum; inactive = score below 0.9); conditions: primary human bronchial epithelial cells; actives raise or lower the signal
How it was run: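 Human primary bronchial epithelial cells (BE3C system) were dosed with compound and IL-1a measured by ELISA 24 h later. Activity was fitted bidirectionally against DMSO baseline; cytotoxicity was tracked in parallel cultures by SRB total-protein staining.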

[18] = read-out: Monocyte Chemoattractant Protein-1 (MCP1), CCL2 (gene 6347); experiment: BSK_3C_MCP1: BioMAP Diversity Plus: 3C Assay for Monocyte Chemoattractant Protein-1 (MCP1) Biomarker Activity (AID 2283017; active = hit-call score of the fitted dose curve at least 0.9, where 1 is the maximum; inactive = score below 0.9); conditions: primary human endothelial cells (HUVEC); actives raise or lower the signal
How it was run: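 ELISA read-out of MCP-1 from human umbilical vein endothelial cell cultures harvested 24 h post-dosing. Gain or loss of signal was fitted relative to DMSO.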

Measured: AC50

Sequence of Oxysterols receptor LXR-alpha (Homo sapiens) (Q13133 whole entry, looked up, the tested form may be a part): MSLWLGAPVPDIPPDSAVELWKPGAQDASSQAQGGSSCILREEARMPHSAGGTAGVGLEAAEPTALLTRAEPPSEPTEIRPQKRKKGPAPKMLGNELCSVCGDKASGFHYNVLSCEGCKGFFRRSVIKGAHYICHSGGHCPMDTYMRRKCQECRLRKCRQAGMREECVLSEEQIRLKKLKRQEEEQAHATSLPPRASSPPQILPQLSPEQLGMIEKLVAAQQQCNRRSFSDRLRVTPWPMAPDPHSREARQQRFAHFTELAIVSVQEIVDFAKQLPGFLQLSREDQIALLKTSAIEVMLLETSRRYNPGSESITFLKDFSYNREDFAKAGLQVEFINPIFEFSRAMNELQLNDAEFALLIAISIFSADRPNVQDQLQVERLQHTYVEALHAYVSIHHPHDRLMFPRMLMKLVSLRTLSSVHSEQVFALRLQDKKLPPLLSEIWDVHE
Sequence of Estrogen-related receptor gamma (Homo sapiens) (P62508 whole entry, looked up, the tested form may be a part): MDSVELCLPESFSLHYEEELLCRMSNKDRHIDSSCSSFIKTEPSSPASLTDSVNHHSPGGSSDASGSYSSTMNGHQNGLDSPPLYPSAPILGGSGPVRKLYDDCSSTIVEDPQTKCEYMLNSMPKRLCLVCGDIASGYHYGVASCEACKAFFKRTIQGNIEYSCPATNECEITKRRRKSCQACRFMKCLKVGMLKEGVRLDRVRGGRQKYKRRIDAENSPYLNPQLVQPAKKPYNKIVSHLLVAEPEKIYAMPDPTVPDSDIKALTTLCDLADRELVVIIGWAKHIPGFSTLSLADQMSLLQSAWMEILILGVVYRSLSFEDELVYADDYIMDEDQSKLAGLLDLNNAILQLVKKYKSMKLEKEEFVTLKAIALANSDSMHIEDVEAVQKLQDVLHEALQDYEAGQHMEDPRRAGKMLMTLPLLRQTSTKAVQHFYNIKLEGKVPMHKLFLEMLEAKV
Sequence of Steroid hormone receptor ERR1 (Homo sapiens) (P11474 whole entry, looked up, the tested form may be a part): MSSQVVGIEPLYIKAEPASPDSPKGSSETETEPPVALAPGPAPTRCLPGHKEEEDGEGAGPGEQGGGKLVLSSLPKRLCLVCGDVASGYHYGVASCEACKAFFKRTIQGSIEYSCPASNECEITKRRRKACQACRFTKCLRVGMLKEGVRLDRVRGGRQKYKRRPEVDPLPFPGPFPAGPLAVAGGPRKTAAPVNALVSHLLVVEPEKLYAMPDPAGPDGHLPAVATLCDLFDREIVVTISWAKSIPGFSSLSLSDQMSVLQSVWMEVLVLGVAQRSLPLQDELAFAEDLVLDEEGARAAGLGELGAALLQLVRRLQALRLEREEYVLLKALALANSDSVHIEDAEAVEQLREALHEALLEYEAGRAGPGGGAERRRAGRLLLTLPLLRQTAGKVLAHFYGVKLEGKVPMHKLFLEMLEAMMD
Sequence of E-selectin (Homo sapiens) (P16581 whole entry, looked up): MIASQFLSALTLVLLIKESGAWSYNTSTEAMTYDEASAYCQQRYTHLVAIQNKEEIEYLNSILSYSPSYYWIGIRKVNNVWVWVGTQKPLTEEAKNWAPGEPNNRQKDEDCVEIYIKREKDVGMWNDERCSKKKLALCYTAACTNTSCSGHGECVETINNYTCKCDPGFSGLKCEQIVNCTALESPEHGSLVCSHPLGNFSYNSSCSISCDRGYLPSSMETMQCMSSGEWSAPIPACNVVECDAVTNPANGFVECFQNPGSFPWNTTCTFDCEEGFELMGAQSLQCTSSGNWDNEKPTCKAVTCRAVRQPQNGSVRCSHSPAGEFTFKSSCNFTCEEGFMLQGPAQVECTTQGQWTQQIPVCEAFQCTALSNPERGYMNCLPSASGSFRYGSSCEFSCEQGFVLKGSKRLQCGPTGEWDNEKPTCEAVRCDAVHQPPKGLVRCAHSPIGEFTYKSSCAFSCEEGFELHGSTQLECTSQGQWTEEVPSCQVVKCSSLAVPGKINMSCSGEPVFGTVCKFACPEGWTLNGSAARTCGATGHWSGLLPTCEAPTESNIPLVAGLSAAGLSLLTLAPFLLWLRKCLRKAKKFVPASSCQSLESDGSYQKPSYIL
Sequence of Bile acid receptor (Homo sapiens) (Q96RI1 whole entry, looked up, the tested form may be a part): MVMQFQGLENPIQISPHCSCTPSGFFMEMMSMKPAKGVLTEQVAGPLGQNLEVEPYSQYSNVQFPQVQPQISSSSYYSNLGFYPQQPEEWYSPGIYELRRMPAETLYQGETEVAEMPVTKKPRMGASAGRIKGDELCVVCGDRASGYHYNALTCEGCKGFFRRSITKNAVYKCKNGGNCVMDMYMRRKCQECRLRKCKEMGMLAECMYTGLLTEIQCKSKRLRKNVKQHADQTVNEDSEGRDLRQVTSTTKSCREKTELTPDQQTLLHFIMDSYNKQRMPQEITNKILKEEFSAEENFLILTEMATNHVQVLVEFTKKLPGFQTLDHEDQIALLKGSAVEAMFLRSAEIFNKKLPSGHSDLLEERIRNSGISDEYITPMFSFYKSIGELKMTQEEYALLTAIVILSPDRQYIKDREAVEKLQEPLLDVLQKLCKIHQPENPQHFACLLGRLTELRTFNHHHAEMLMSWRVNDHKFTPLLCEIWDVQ
Sequence of Estrogen receptor (Homo sapiens) (P03372 whole entry, looked up, the tested form may be a part): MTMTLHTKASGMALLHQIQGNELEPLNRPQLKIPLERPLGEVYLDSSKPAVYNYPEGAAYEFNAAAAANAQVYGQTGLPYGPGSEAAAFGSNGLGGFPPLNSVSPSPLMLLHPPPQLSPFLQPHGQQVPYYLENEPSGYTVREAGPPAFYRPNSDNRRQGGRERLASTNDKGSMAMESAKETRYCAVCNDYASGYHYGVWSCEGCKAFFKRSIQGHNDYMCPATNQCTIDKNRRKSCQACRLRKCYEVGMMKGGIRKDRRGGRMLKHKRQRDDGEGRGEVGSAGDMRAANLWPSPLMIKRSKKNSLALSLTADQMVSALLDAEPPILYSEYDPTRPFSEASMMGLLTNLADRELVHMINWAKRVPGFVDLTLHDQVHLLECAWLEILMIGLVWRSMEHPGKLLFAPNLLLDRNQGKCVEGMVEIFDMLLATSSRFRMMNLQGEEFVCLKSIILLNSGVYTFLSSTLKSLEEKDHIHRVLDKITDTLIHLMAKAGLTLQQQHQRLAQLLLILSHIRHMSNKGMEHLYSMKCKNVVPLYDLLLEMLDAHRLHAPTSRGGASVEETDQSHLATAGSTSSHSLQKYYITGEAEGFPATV
Sequence of Retinoic acid receptor alpha (Homo sapiens) (P10276 whole entry, looked up, the tested form may be a part): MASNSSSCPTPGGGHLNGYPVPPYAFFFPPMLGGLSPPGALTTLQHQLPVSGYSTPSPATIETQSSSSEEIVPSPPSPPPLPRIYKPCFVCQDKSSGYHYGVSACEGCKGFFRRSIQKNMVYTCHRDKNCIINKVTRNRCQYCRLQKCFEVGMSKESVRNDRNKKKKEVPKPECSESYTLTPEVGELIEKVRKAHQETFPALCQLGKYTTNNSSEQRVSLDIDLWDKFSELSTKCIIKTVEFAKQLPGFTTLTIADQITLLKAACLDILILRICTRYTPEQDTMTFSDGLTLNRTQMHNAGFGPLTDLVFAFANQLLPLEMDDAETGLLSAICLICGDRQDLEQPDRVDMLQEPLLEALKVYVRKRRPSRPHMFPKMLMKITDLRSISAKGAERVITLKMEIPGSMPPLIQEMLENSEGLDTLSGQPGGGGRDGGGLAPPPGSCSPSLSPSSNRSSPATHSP
Sequence of Estrogen receptor beta (Homo sapiens) (Q92731 whole entry, looked up, the tested form may be a part): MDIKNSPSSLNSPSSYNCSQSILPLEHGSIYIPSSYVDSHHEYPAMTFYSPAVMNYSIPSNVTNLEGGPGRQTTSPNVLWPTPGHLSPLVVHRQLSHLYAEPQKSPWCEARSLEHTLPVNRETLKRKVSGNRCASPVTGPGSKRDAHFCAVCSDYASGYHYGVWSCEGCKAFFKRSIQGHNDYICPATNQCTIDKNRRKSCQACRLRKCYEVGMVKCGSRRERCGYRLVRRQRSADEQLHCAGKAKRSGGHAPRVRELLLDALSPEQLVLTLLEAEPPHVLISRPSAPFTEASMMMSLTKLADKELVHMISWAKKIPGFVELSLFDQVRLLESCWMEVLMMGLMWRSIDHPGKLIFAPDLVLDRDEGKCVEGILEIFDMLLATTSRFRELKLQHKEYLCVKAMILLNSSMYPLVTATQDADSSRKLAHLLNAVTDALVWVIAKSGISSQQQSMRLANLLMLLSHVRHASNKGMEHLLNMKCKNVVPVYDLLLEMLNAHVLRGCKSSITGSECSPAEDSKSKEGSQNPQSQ

ClC1=C(Cl)[C@]2(Cl)[C@@H]3[C@@H](Cl)[C@H](Cl)C[C@@H]3[C@@]1(Cl)C2(Cl)Cl
inactive: [1] | [2] | [3]

Cl/C=C\CCl
inactive: [1] | [4] | [5]

[N-]=[N+]=CC(=O)OC[C@H](N)C(=O)O
inactive: [6] | [7] | [4] | [5]

C=CC(=O)OCCO
inactive: [8] | [9]

CC(C)(C)C(=O)CCl
active: [11] 20 µM | [13] 20 µM | [14] 20 µM | [15] 16.9 µM | [16] 20 µM
not listed: [3] | [7] | [8] | [9]
inactive: all other assays above

c1cc(OCC2CO2)ccc1Cc1ccc(OCC2CO2)cc1 (configuration not stated)
inactive: [4] | [5]

O=C1C(Cl)=C(Cl)C(=O)C(Cl)=C1Cl
inactive: [10] | [2] | [3] | [6] | [4] | [5]
active: [11] 7 µM | [12] 9.52 µM | [13] 11.9 µM | [14] 15 µM | [15] 5.26 µM | [16] 10.3 µM | [17] 30.5 µM | [18] 12.4 µM

— PubChem BioAssay (EPA / NIEHS)
